Paper PMC4336329 (PLoS ONE, 2015)
Screen size: about 310,000 compounds; about 14,000 (4.5%) showed an effect of 50% or more. Effects have a minus sign here. The entries come from a sample that favours strong results as a whole.

The compounds below were run against human ether-à-go-go-related gene (hERG) potassium channel (human, UniProt Q12809) (assay: primary screen, population patch clamp on CHO cells stably expressing hERG; higher = less effect of the substance).
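Further: peak tail current of the secondary pulse compared with the same well before compound.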

Sequence of human ether-à-go-go-related gene (hERG) potassium channel (Q12809 whole entry, looked up): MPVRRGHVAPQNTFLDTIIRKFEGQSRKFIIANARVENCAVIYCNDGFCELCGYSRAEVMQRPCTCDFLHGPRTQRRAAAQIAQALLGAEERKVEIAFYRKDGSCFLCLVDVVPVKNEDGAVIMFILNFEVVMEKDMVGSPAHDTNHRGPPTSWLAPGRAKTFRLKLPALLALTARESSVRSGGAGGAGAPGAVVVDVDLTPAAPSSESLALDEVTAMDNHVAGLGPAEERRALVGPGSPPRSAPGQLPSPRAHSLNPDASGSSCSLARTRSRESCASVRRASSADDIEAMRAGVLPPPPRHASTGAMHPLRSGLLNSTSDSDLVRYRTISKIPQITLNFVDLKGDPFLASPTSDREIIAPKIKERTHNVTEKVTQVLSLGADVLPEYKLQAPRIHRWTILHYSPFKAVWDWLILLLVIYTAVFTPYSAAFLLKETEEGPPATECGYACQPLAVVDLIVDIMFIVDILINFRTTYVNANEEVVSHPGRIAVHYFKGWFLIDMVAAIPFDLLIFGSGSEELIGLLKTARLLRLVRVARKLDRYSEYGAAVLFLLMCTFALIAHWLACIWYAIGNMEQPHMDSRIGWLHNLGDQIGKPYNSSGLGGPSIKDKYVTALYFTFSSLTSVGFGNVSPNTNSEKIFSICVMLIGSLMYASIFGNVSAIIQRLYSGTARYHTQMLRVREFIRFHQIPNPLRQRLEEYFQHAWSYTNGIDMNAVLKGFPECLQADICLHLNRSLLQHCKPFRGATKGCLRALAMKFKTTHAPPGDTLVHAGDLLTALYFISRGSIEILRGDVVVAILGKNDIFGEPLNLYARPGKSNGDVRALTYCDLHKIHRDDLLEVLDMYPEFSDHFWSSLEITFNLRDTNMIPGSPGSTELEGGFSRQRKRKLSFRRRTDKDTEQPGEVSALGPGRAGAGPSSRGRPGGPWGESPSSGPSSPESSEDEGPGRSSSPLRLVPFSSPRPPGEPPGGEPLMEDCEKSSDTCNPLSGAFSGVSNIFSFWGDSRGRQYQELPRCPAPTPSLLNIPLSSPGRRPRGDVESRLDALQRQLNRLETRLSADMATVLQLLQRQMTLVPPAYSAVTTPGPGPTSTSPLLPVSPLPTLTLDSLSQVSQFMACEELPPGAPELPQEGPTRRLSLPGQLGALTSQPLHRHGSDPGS

SMILES	hERG current change (%, negative = inhibition) at 10uM
COc1cccc(C(C2C(=O)CC(C)(C)CC2=O)C2C(=O)CC(C)(C)CC2=O)c1	21.2%
CN(Cc1ccc(Cl)cc1)C(=O)c1cc(S(=O)(=O)N2CCOCC2)ccc1N1CCCC1	-72.8%
C=CCn1c(O)c(N=O)c2cc(C)ccc21	-8.69%
Cc1ccc(OCC(=O)Nc2ccc(C(N)=O)cc2)cc1	16.5%
Cc1ccn2cc(C(=O)N3CCN(c4cnn(-c5ccccc5)c(=O)c4Cl)CC3)nc2c1	-46.7%
COc1ccc(Br)cc1CN(C)CC(O)COc1ccc(Br)cc1 (stereo not shown)	-74.6%
Cc1nn(S(=O)(=O)c2cccc([N+](=O)[O-])c2)c(C)c1Br	10.7%
CCn1cc(CN2CCCC(CO)(Cc3cccc(Cl)c3)C2)cn1 (stereo not shown)	-10.8%
CCOC(=O)C1=C(C)NC(=O)NC1	-3.56%
COCCCn1cnnc1SCc1nc2sc(C(C)=O)c(C)c2c(=O)[nH]1	-17%
Cc1c(C(=O)N/N=C/c2ccoc2)cccc1[N+](=O)[O-]	9.67%
CCN1CCCC1CNC(=O)c1ccc2c(c1)NC(=O)/C(=C\c1ccc(C)cc1)S2 (stereo not shown)	-42.4%
COc1ccc(OC)c(CN2CCC(CO)(CCOc3ccccc3)CC2)c1	-76.2%
COc1ccc(OC)c(CCNC(=O)c2ccc3c(=O)[nH]c4c(C(=O)NC(C)C)sc(=S)n4c3c2)c1	21.2%
CN(CCOc1ccccc1)CC(O)COc1ccccc1 (stereo not shown)	10.8%
Cc1cc(C)nc(N2CCCC(C(=O)Nc3ccc4nc(C)c(C)nc4c3)C2)n1 (stereo not shown)	9.96%
O=C(Oc1ccc(Cl)cc1)c1ccc(COC(=O)c2cnccn2)cc1	14.9%
O=C(CSc1nnc(CNC(=O)c2cccs2)o1)Nc1ccc(Cl)cc1	-4.26%
OC(CN1CCN(c2ccc(F)cc2)CC1)c1ccc(Cl)cc1 (stereo not shown)	-37.9%
O=C(C1CCCN(S(=O)(=O)c2cc(Cl)ccc2Cl)C1)N1CCCC1 (stereo not shown)	-19.5%
CCN(CCNC(=O)C1CCN(Cc2nc(-c3ccc(Cl)cc3)oc2C)CC1)c1ccccc1	-65.9%
N=c1c(S(=O)(=O)c2ccc(Cl)cc2)cc2c(=O)n3ccccc3nc2n1C1CCCC1	14%
CCCCCCCCCCCCN1[C@@H](CC(=O)OC)c2cc(F)cc(F)c2S1(=O)=O	11.1%
Cc1ccc2oc(C(=O)N3CCN(Cc4ncccc4C)CC3)c(C)c2c1	-78.3%

SMILES	hERG current change (%, negative = inhibition) at 10uM
CCSc1nnc(SCC(=O)N2CCN(C(=O)c3ccco3)CC2)s1	-33.4%
O=C(CCc1ccccc1)NCc1ccccc1	-8.04%
Cc1ccc(S(=O)(=O)Nc2cccc(C(=O)N3CCCC3)c2)cc1F	-0.933%
COc1cccc(Nc2cc(C)nc3ccccc23)c1	-73.1%
COc1cc(S(=O)(=O)N(Cc2ccc(C)cc2)Cc2ccco2)ccc1-n1cnnn1	2.53%
Cc1ccccc1NC(=O)c1ccc(Cl)c(NC(=O)c2ccncc2)c1	-32.1%
C=CCNC(=O)c1cc(-c2ccccc2O)on1	8.16%
COc1cc(Cl)c(CN2CCCC(CO)(Cc3cccc(Cl)c3)C2)cc1OC (stereo not shown)	-45.6%
CCOC(=O)C1(CCOC)CCN(C(C)CCc2ccc(OC)cc2)CC1 (stereo not shown)	-71.1%
COc1ccc(C(CNc2ncnc3sc(C)c(C)c23)N(C)C)cc1 (stereo not shown)	-56.4%
c1ccc(CN2CCC3(CC2)Nc2ccccc2CO3)cc1	-21.9%
CCc1cc2c(=O)n(Cc3ccco3)c(SCC(=O)NC3CCS(=O)(=O)C3)nc2s1 (stereo not shown)	-72.2%
O=C(Cc1cccs1)Nc1nnc(SCC(=O)NC2CCCCC2)s1	7.84%
COc1cccc(OCc2cc(C(=O)N(C)Cc3nc4ccccc4[nH]3)no2)c1	-37.1%
CCN(C(=O)CSc1ccc2c(c1)OCCO2)C1CCS(=O)(=O)C1 (stereo not shown)	9.65%
O=C(Cc1cccc(C(F)(F)F)c1)OCC(=O)N1CCN(S(=O)(=O)c2ccc(Cl)cc2)CC1	-6.07%
COCCOC(=O)c1cc(C(=O)c2cc(F)ccc2O)coc1=N	9.29%
COc1cccc(CNc2ncc(-c3ccccc3)n2C)c1	-35.6%
Cl.c1ccc2c(c1)oc1c(Nc3ccc(CN4CCOCC4)cc3)ncnc12	-62%
CC(=O)c1ccc(NC(=O)Nc2ccccc2)cc1	-2.03%
O=C(CCC(=O)N1CCCC(Nc2ccccc2)C1)c1ccc(F)cc1 (stereo not shown)	-8.8%
O=C(O)C(=O)O.c1ccc(CC2CCN(Cc3ccccn3)CC2)cc1	-23.1%
Cc1ccccc1OCc1nnc(SCC(=O)O)n1-c1cccc(Cl)c1	5.63%
Cc1ccccc1C(=O)Nc1ccc2c(c1)OCCO2	6.96%

SMILES	hERG current change (%, negative = inhibition) at 10uM
Cn1nc(C(=O)Nc2cccc(S(=O)(=O)N3CCCC3)c2)c2ccccc2c1=O	-4.87%
CCCCOc1ccccc1C(=O)NCCCCCC(=O)O	10.3%
COc1cc(NC(=O)c2ccc(NS(=O)(=O)c3c(C)noc3C)cc2)cc(OC)c1	1.03%
CC(C)NC(=O)C1CCN(C(=O)c2cc3sccc3n2Cc2ccc(F)cc2)CC1	-3.2%
COc1ccc(N2CCN(C(=O)Cc3ccc(OC)c(OC)c3)CC2)cc1	6.38%
CN(CC(=O)Nc1ccc(C#N)cc1)Cc1ccc(Cl)c(Cl)c1	-60.8%
CC(=O)N1CCc2cc(S(=O)(=O)CCC(=O)Nc3ccccc3F)ccc21	13.3%
Cc1oc(-c2ccccc2Cl)nc1CS(=O)CC(=O)NC1CC1 (stereo not shown)	7.58%
COCCn1c(C)cc(C2=NNC(=Nc3ccc(OC)cc3)SC2)c1C	1.3%
CCCCC(=O)Nc1ccc(C(=O)NNC(=O)CCCOc2ccc(Cl)cc2Cl)cc1	7.25%
CCCCC[C@H]1CN(C2CCCCC2)C(=O)[C@@H]1CC(=O)NCc1ccc(OC)cc1	-67.4%
Cc1ccc(NS(=O)(=O)c2cccc(C(=O)N3CCN(C(=O)c4ccco4)CC3)c2)cc1	-36.8%
CC1(C)Cc2c(sc3c2c(=N)n(Cc2ccco2)c(=O)n3Cc2ccccc2)CO1	-12.5%
CCC1CCC/C1=N\NC(=O)c1ccccc1Cl (stereo not shown)	19.2%
CC1CCCN(C(=O)c2ccc([N+](=O)[O-])o2)C1 (stereo not shown)	21.6%
CCN(CC)CCSc1nnc2c3ccccc3n(CCc3ccccc3)c2n1	-75.3%
O=C(NC1CCCCC1)c1cc([N+](=O)[O-])ccc1N1CCOCC1	-13.8%
CCN(CC)CCNc1nc(-n2nc(C)cc2C)nc2sc3c(c12)CC(C)(C)OC3	-55.4%
CN1CCC(N(C)C(=O)c2cc(-c3ccccc3Cl)nc3ccccc23)CC1.Cl	-84.3%
O=C(CCCNC(=O)/C(=C\c1ccc(F)cc1)NC(=O)c1ccccc1)OCc1ccccc1	-77.1%
Cc1cc(Cl)ccc1OCC(=O)NNC(=O)c1ccco1	8.38%
O=C(NC1CC1)C1CCN(C2CCN(C(=O)/C=C/c3cccc(F)c3F)CC2)CC1	-22.1%
COc1ccc(N(CC(=O)N2CCN(Cc3ccccc3)CC2)S(=O)(=O)c2ccccc2)cc1	-26.3%
Cc1cc(Cl)ccc1Oc1ncnc2oc(-c3ccccc3)cc12	-0.172%

SMILES	hERG current change (%, negative = inhibition) at 10uM
CSc1cccc(CN2CCCC(CO)(Cc3cccc(Cl)c3)C2)c1 (stereo not shown)	-29%
Cc1ccc(S(=O)(=O)NCC(=O)N(CC(=O)NCC2CCCO2)Cc2ccc(Cl)cc2)cc1 (stereo not shown)	-11%
O=C(CN1CCSCC1)N/N=C/c1ccc(Cl)cc1	-12.5%
CCN(CC)CCCN1CC(O)=C(c2nc3ccccc3s2)C1=N	-34.2%
Clc1ccc(-c2c[n+](Cc3ccc(Cl)cc3Cl)c3n2CCCCC3)cc1.[Br-]	-66%
COc1ccc(-c2nn(-c3ccccc3)cc2/C=N/N=C(N)N)cc1OC	-27.8%
CN(C)CCN=Cc1c(O)n(Cc2ccc3c(c2)OCO3)c(=O)c2ccccc12	-13.8%
CCC(c1nnnn1Cc1cccs1)N1CCN(c2nc3ccccc3s2)CC1 (stereo not shown)	-56.1%
Cc1ccc(Cc2c(C)nc3nc(SCC(=O)NCCCN4CCCC4)nn3c2C)cc1	-28.4%
COc1ccc(NC2CCCN(Cc3cccc4cnccc34)C2)cc1 (stereo not shown)	-18.5%
COc1ccc(C2=NO[C@@H]3C(=O)N(Cc4ccccc4)C(=O)[C@H]23)cc1OC	-1.95%
Cc1nc2ccc(NC(=O)Cc3cccc(F)c3)cc2s1	2.56%
CNC(=O)c1c(NC(=O)c2ccc(S(=O)(=O)N3CCCCC3)cc2)sc2c1CCN(C(C)C)C2	-65.8%
COCCN1CCN(Cc2nc(C3(c4ccc(C)cc4)CCCC3)no2)CC1	-9.3%
COc1ccc(C(=O)Oc2coc(CSc3nnc(NC(=O)c4cccs4)s3)cc2=O)cc1	24.2%
CCOC(=O)N1CCN(c2nc(-c3cccs3)nc3ccccc23)CC1	-1.74%
CN1CCN(Cc2nc3c(c(=O)n(C)c(=O)n3C)n2CCCc2ccccc2)CC1	-13.4%
COc1ccc(C(CNC(=O)Cc2ccccc2Cl)N2CCCCC2)cc1 (stereo not shown)	23%
NC(=O)C1CCN(C(=O)c2cc3n(n2)C(C(F)(F)F)CC(c2ccco2)N3)CC1 (stereo not shown)	14.8%
COc1ccc(Nc2nc(N)nc(CN3CCOCC3)n2)cc1	-5.46%
CCCCCN(C(=O)CCC(=O)OCC(=O)N(C)Cc1ccc(C)cc1)c1c(N)n(CCCC)c(=O)[nH]c1=O	1.93%
COc1cc(NC(=O)c2ccccc2C)c(OC)cc1NC(=O)CN1CCOCC1	-7.78%
